Bioassay records as filed in PubChem BioAssay.
An excerpt weighted towards active compounds, which were near 9.6% of everything screened.
USP30 inh: inhibitors of human USP30 deubiquitinase. Q70CQ3. purified USP30, Ub-rhodamine cleavage fluorescence. inhibition, % at 25 µM. actives 5.3% (n = 47,000). AID 1645860
Target sequence (Q70CQ3 whole entry, looked up): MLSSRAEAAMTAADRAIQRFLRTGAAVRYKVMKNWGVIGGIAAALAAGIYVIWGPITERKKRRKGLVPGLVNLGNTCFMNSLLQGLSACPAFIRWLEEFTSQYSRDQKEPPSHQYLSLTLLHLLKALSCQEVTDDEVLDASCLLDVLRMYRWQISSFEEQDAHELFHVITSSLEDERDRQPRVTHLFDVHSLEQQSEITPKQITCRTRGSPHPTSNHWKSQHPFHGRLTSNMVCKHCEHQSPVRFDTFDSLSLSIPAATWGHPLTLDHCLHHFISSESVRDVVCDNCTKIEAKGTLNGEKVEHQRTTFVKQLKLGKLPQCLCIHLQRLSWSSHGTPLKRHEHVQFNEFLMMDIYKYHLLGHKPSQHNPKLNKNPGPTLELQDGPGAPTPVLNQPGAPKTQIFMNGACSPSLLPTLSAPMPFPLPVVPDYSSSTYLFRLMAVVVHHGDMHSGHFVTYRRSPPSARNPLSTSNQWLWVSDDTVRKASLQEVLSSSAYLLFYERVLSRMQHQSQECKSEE
USP17 block: inhibitors of human USP17 deubiquitinase; A8MUK1; purified USP17, Ub-rhodamine cleavage fluorescence, 3 h; inhibition, % at 50 µM; actives 6.5% (n = 47,000)
Numbers without * were called inactive; i = inactive; . = no result shown. Cut-off read from the data, not from the text of the source: active = inhibition above about 30%; inactive = the rest.

SMILES | USP30 inh | USP17 block
CC(=O)N1c2ccc(S(=O)(=O)N3CCC(C(=O)NCCc4cccc(C)c4)CC3)cc2CC1C (stereo not drawn) | -19 | -13
CC1(C)C(=O)Nc2ccccc2N1C(=O)COc1ccc(-c2nnco2)cc1 | 9 | 4
Cn1c2ccccc2c(=O)c2c(=O)n(Cc3ccccc3)c(C3CCCCC3)nc21 | 42* | 15
CN1C(=O)c2ccccc2C(C(=O)NCc2ccc3c(c2)OCO3)C1c1cccs1 (stereo not drawn) | 19 | 3
Cc1sc(-c2ccc(Cl)nc2)nc1OC(=O)c1ccc(F)cc1F | 45* | 53*
O=C(CCCCn1c(=O)c2ccccc2n(CC(=O)NCCC2=CCCCC2)c1=O)NCc1ccc2c(c1)OCO2 | . | 33*
CCCCCCCCCC(CCCCCCCCCC(=O)O)O[C@H]1O[C@@H](COC(C)=O)[C@H](O)[C@@H](O)[C@H]1OC(=O)CC(=O)O (stereo partly drawn) | 53* | 42*
Cc1ccccc1CC(=O)Nc1cnc(-c2ccccc2)nc1 | 1 | 25
Cc1ccc(CNC(=O)N2CCC(c3nc(C(=O)N4CCCC4)c(C)o3)CC2)cc1 | -4 | -11
CC(=O)c1c(C)[nH]c(C(=O)N2CCC(N3CCCCC3)CC2)c1C | 11 | 16
Cc1c(C(=O)O)nnn1-c1cccc2c1CCN(Cc1ccccc1)C2 | 7 | 4
COc1ccc(C(=O)N(Cc2ccco2)Cc2ccco2)cc1Cl | -2 | 4
Cc1sc(NC(=O)c2cnc3ccccc3n2)nc1-c1ccc(F)c(F)c1 | -4 | 1
O=C(COc1ccc(Cl)cc1)Oc1ccc(-n2cnnn2)cc1 | 16 | -1
NC(=O)c1nc(-c2cccc(F)c2)nc2c1[nH]c(=O)n2C1CCCCC1 | -16 | 51*
O=C1CCN(c2ncnc3cc(-c4ccc(F)cc4)sc23)CC1 | -57 | 31*
O=C1CC(c2ccccc2)S(=O)(=O)c2ccccc2N1Cc1ccccc1F (stereo not drawn) | 29 | 39*
COc1ccc2c(c1)c(C(=O)CSc1nc(C)nc3c1oc1ccccc13)c(C)n2C | 28 | 23
O=C(Nc1ccc2nc3n(c(=O)c2c1)CCCC3)c1ccc2c(c1)OCO2 | -42 | -8
O=C(NC(Cc1c[nH]c2ccccc12)c1nc2ccccc2[nH]1)c1ccccc1 (stereo not drawn) | -38 | 34*
COc1ccc(-c2cc(N3CCC(NC(=O)c4ccccn4)C3)n[nH]2)cc1 (stereo not drawn) | 18 | 4
CC(=O)c1ccc(NC(=O)C2CC(=O)Nc3nc(SCc4ccccc4)nn32)cc1 (stereo not drawn) | 4 | -2
NC(=O)C1(N2CCCCC2)CCN(C(=O)c2[nH]nc3c2CCc2ccccc2-3)CC1 | 0 | 59*
COc1cccc(C2C3=C(CC(c4ccc(Cl)cc4)CC3=O)Nc3ccccc3N2C(=O)CCC(=O)O)c1 (stereo not drawn) | 23 | 18
COc1ccc(Cl)cc1NC(=O)COC(=O)c1cc2ccccc2oc1=O | -1 | 4
SMILES | USP30 inh | USP17 block
C[C@@H]1OC2=C(C(=O)c3cccc(O)c3C2=O)[C@H](O)[C@@H]1O | 6 | 80*
O=[N+]([O-])c1ccc2nc(/C=C/c3cc4ccccc4nc3N3CCOCC3)sc2c1 | -85 | 3
CC1CCC(NC(=O)C2CCCN2S(=O)(=O)c2ccc3nc(-c4ccccc4)[nH]c3c2)CC1 (stereo not drawn) | -9 | 34*
COc1ccccc1NS(=O)(=O)c1cccc(C(=O)N2CCCCCC2)c1 | 36* | 5
CCC(C)NC(=O)c1ccc(Cn2c(SCc3ccc(C)cc3)nc3ccncc32)cc1 (stereo not drawn) | 0 | 4
COc1ccccc1C(=O)N1CCN(c2nc(-c3ccc(Cl)cc3)no2)CC1 | 5 | 3
COCCN1CCS(=O)(=O)c2c(F)c(N3CCCC3)nc(F)c21 | 25 | 11
COC(=O)c1ccc(CSc2nc3ccncc3n2CC(=O)N2CCCC2)cc1 | -18 | -26
Cc1ccccc1OCc1nc(-c2cccnc2)n[nH]1 | 18 | 4
Cc1nn(-c2ccccc2)cc1-c1noc(C(=O)N2CCCC2)n1 | 10 | 6
O=C(Cn1c(=O)n(Cc2ccco2)c(=O)c2ccc(Cl)cc21)NCC1CCCO1 (stereo not drawn) | 14 | 9
Cc1ccc(CNS(=O)(=O)c2ccc3c(c2)NC(=O)CCS3)cc1 | -1 | 0
O=C(Nc1ccc(F)cc1)c1ccc(N2CCCCS2(=O)=O)cc1Cl | -1 | 18
Cc1c(C(=O)O)nnn1-c1cccc2c1CCN(C1CCOCC1)C2 | -100 | -23
COc1ccc(-c2cc3n(C)c(C)c(CCC(=O)NCc4ccc(F)cc4)c(=O)n3n2)cc1 | 54* | 66*
COc1ccc(CCNC(=O)Cn2c(=O)c3sccc3n(Cc3ccccc3C#N)c2=O)cc1OC | 24 | 12
COc1ccccc1-c1nc(-c2cn(-c3ccc(F)cc3)nn2)no1 | 41* | 31*
O=C(O)C1C(C(=O)Nc2ccccc2)C2(c3ccccc3)C(=O)C1(c1ccccc1)C(c1ccccc1)=C2c1ccccc1 (stereo not drawn) | 82* | 94*
O=C(NCc1ccccc1Cl)C1CCn2c(nc3ccccc32)C1 (stereo not drawn) | -3 | -12
O=C(c1ccccc1)N1CC[C@H](c2nnc(-c3ccncc3)o2)C1 | 1 | -1
C[C@@H]1C(=O)N2CCN(S(=O)(=O)c3ccc(Cl)cc3)C[C@H]2C(=O)N1C | . | 11
Cc1ccc(CNC(=O)c2ccc(N3C(=O)C(C)CS3(=O)=O)cc2)cc1 (stereo not drawn) | 7 | 9
CC(C)N1CC[C@@H]2[C@H](C1)CN2C(=O)NC1CCCCC1 | i | -166
O=C(CN1C(=O)C2CCCC2=Nc2ccccc21)Nc1cccc(F)c1 (stereo not drawn) | -12 | 15
O=C1NCc2ccccc2CC12CCN(Cc1c[nH]c3ccccc13)C2 (stereo not drawn) | -39 | -16
SMILES | USP30 inh | USP17 block
COc1cc(OC)cc(C(=O)NCc2[nH]nc3ccccc23)c1 | 19 | 9
Cc1ccc(NC(=O)Nc2nnc(CC(=O)N3CCCCC3)s2)c(Cl)c1 | 2 | 4
O=S(=O)(Nc1ccccc1Oc1ccccc1)c1ccccc1C(F)(F)F | 31* | 27
CC1=C(c2ccc(F)cc2)S(=O)(=O)NC1=NCC(=O)Nc1c(C)cccc1C | 14 | 17
COc1ccc(-c2nc(-c3cn(-c4cccc(Cl)c4)nn3)no2)c(OC)c1 | . | 65*
Cc1cnnn1-c1ccc(C(=O)Nc2ccc(Cl)cc2)cc1 | 58* | 45*
Cc1cc(C(=O)N2CC[C@@H]3[C@@H](CO[C@H]3CN3CCOCC3)C2)no1 | -7 | -12
CCCn1nnnc1CN1CCc2cc(OC)c(OC)cc2C1c1ccccc1 (stereo not drawn) | 33* | 10
O=C(NCc1ccc(F)cc1)C1Oc2ccccc2NC1=O (stereo not drawn) | 7 | .
CN(C)c1ccc(CNC(=O)c2ccc(Cl)c(S(=O)(=O)N(C)C)c2)cc1 | -16 | -9
COc1cc(C2c3[nH]c4ccccc4c3C[C@@H]3C(=O)N(Cc4ccco4)CC(=O)N23)cc(OC)c1OC (stereo partly drawn) | -29 | -3
Cc1ccc(CNC(=O)c2cccc(-c3nc(-c4ccccc4)no3)c2)o1 | 0 | -12
COc1ccc(CNC(=O)c2ccc(S(=O)(=O)Nc3ccccc3F)cc2)cc1 | 31* | 25
O=C1CN(Cc2ccc(F)cc2)S(=O)(=O)c2ccccc2N1Cc1ccccc1F | 21 | 6
O=C(COC(=O)C1CCCCC1)Nc1ccc(Oc2ccccc2)cc1 | 28 | 31*
